The supplement of paper PMC13380429
Unmarked numbers belong to inactive results.

Test system: Vero E6 infected with SARS-CoV-2
Test: inhibition of SARS-CoV-2 cytopathic effect; higher = more antiviral protection, active = above 15
Details: 48 h

Compound | inhibition of SARS-CoV-2 cytopathic effect (1 nM) | inhibition of SARS-CoV-2 cytopathic effect (8.33 nM) | inhibition of SARS-CoV-2 cytopathic effect (100 nM) | inhibition of SARS-CoV-2 cytopathic effect (833.33 nM) | inhibition of SARS-CoV-2 cytopathic effect (10000 nM)
C[C@@H](O)[C@H]1C(=O)N2C(C(=O)O)=C([C@H]3CCCO3)S[C@H]12 [faropenem] | -0.32% | -0.11% | 1.66% | 0.92% | 1.61%
CON(C)C(=O)N1N=C(c2cc(F)ccc2F)S[C@@]1(CCCN)c1ccccc1 [filanesib] | -0.78% | -1.05% | -1.91% | -0.01% | -2.39%
CC1(C)O[C@@H]2C[C@H]3[C@@H]4CCC5=CC(=O)CC[C@]5(C)[C@@]4(F)[C@@H](O)C[C@]3(C)[C@]2(C(=O)CCl)O1 [halcinonide] | 2.25% | 1.06% | -0.43% | -0.9% | -0.92%
CC[C@H](C)C[C@H](C)CCCCCCCCC(=O)N[C@H]1C[C@@H](O)[C@@H](NCCN)NC(=O)[C@@H]2[C@@H](O)CCN2C(=O)[C@H]([C@H](O)CCN)NC(=O)[C@H]([C@H](O)[C@@H](O)c2ccc(O)cc2)NC(=O)[C@@H]2C[C@@H](O)CN2C(=O)[C@H]([C@@H](C)O)NC1=O [caspofungin] | 0.56% | 0.765% | -1.58% | 0.425% | 5.37%
CCOc1ccc(Cc2nccc3cc(OCC)c(OCC)cc23)cc1OCC [ethaverine] | -8.51% | -11.9% | -9.06% | -7.91% | -8.28%
O=C1c2ccccc2CCC1CNCCc1ccc(O)cc1 (stereo not given) | 0.05% | -1.18% | -2.27% | -0.45% | -0.46%
Cc1nc2ccc(Oc3ccc(F)cc3)cc2c(=O)n1C[C@H]1CCCN(C(C)C)C1 | 0.11% | 0.49% | 1.67% | 0.07% | -5.71%
O=C(Nc1cc(C(F)(F)F)cc(C(F)(F)F)c1)c1cc(Cl)ccc1O [IKK-2-inhibitor-V] | -4.92% | -2.65% | 1.55% | 10.7% | 4.63%
N#Cc1ccccc1-c1cc(-c2ccccn2)cn(-c2ccccc2)c1=O [Perampanel] | 2.02% | 0.93% | 4.1% | -0.14% | -5.2%
Nc1ccc(C(=O)O)cc1 [potassium-p-aminobenzoate] | -5.31% | -2.38% | -5.27% | -0.2% | -5%
O=C(COc1ccc(Cl)cc1)N[C@H]1CC[C@H](NC(=O)COc2ccc(Cl)cc2)CC1 | -0.57% | -0.23% | 3.35% | 6.09% | 15.7% (active)
CCOC(=O)C1=C(C)NC(C)=C(C(=O)OC)[C@@H]1c1cccc([N+](=O)[O-])c1 (racemic) [nitrendipine] | 1.59% | 0.33% | -3.74% | -0.45% | 4.26%
O=[N+]([O-])c1cnc(Sc2nnc(O)n2-c2ccc3c(c2)OCCO3)s1 | 0.17% | 0.75% | 1.8% | 0.05% | -17.7%
NCc1ccccc1CC(=O)N[C@@H]1C(=O)N2C(C(=O)O)=C(CSc3nnnn3CC(=O)O)CS[C@H]12 [ceforanide] | 0.96% | 0.98% | -0.17% | 2.04% | 2.57%
Cc1c(C(=O)NN2CCCCC2)nn(-c2ccc(Cl)cc2Cl)c1-c1ccc(I)cc1 | 0.54% | -3.71% | 3.18% | 1.67% | 2.28%
CNC(=O)c1cc(COc2nnc(Nc3ccc(Cl)cc3)c3ccoc23)ccn1 [telatinib] | 0.06% | 2.23% | -1.3% | 0.04% | 0.53%
CO[C@@H](C)Cn1c(=O)n(C)c2cnc3ccc(-c4cncc(C(C)(C)O)c4)cc3c21 | 0.62% | 2.32% | -0.9% | -3.02% | -17.6%
